# High-throughput results: PubChem BioAssay, National Center for Advancing Translational Sciences (NCATS)
# An excerpt weighted towards active compounds, which were near 19% of everything screened.
# HT1080 IDH1KD tx = HT-1080 IDH1 knockdown cell toxicity (counter line); HT-1080 IDH1 knockdown viability, ATP luminescence, 48 h; Potency, µM (titrated, usually from 46.1 µM), without a hit: at the top dose activity, negative = toxicity, actives largely listed as cytotoxic; hit rate 2% among 360,000; AID 686971;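 further: 0% = DMSO wells and -100% = cell-free medium wells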
#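 Using the IDH1-knockdown HT-1080 line run in the same batch and compound series as the NT line, viability after 48 h at 37 °C was determined by CellTiter-Glo luminescence and expressed as % activity.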
# HT1080NT lethal = kills 2HG-producing HT-1080-NT fibrosarcoma cells; HT-1080-NT fibrosarcoma viability, CellTiter-Glo ATP luminescence, 48 h; Potency, µM (titrated, usually from 46.1 µM), for inactives: top-dose activity, negative = less viability, hits mostly cytotoxic; hit rate 1.6% among 360,000; AID 686970;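 further: NT is the 2HG producing partner of a matched IDH1 knockdown line; 0% = DMSO-treated cells and -100% = media-only wells without cells; nearly all actives have a fitted effect of over 55% in size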
#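 HT-1080-NT fibrosarcoma cells (2HG-overproducing), 750 cells/well in RPMI with 5% FBS, dosed after 2 h and incubated 48 h at 37C. CellTiter-Glo luminescence normalized to DMSO and no-cell wells; concentration-response curves fitted and classed.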
# DT40 TDP1 no CPT = qHTS for Inhibitors of human tyrosyl-DNA phosphodiesterase 1 (TDP1): qHTS in cells in absence of CPT; DT40 Tdp1-/- hTDP1 cells, no CPT, ATP luminescence, 48 h; Potency, µM (titrated, usually from 46.2 µM), for the others: at the top dose activity change, negative = growth inhibition, hits mostly inhibitors; hit rate 15% among 420,000; AID 686978, 2013; further: nearly all actives have a fitted effect of over 55% in size
#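 Growth of hTDP1-complemented DT40 Tdp1-knockout cells is measured by ATP luminescence after at least 48 hr compound exposure at 37 °C, with DMSO substituting for the 20 nM CPT used in the parallel screen.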
# DT40 TDP1 CPT = growth inhibition of DT40 Tdp1-/-;hTDP1 cells with camptothecin (screen for TDP1 inhibitors). chicken DT40 Tdp1-/-;hTDP1 cells + 20 nM CPT, ATP luminescence, 48 h. Potency, µM (doses to about 46.2 µM), for inactives: top-dose activity change, negative = growth inhibition, usual class: inhibitors. hit rate 12% among 420,000. AID 686979; further: nearly all actives have a fitted effect of over 55% in size
#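 Chicken DT40 Tdp1-/- cells stably complemented with human TDP1 were seeded at 400 cells/well in medium containing 20 nM camptothecin, exposed to pin-transferred compounds, and grown at 37 °C for at least 48 hr. Viability was read as ATP luminescence.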
# KB-V1 MDR tox = kills drug-selected multidrug resistant KB-V1 cells. KB-V1 MDR cells viability, CellTiter-Glo, 72 h. Potency, µM (titrated, usually from 46.1 µM), most hits filed as cytotoxic. hit rate 3.4% among 400,000. AID 1347076; further: nearly all actives have a fitted effect of over 60% in size
#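 In this primary screen, KB-V1 cells overexpressing P-gp are incubated with library compounds (lowest to highest concentration) for 72 h at 37 degrees C before a luminescent ATP viability read.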
# KB-3-1 cytotox = kills parental KB-3-1 adenocarcinoma cells. KB-3-1 viability, CellTiter-Glo ATP luminescence, 72 h. Potency, µM (top dose mostly 46.1 µM), hits mostly cytotoxic. hit rate 1.4% among 400,000. AID 1347075; further: nearly all actives have a fitted effect of over 60% in size
#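 Viability of parental KB-3-1 cells, measured by CellTiter-Glo luminescence, followed a 72 h incubation at 37 °C with pinned compounds in phenol-red-free DMEM containing 10% FBS.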
# * = called active by the depositor; i = inactive; ? = inconclusive; nt = not tested or not shown; ! = a repeat was not active. The call rests on the fitted dose curve; in most records, active means well fitted curve in the direction sought with a large enough effect; inconclusive means small, poorly fitted or top-dose-only effect, or another doubt; inactive means no such curve, though single readings can be large; an effect the other way counts as inactive or inconclusive. Unless noted, on the % scale 0 is the no-effect control and ±100 the full control effect; potency means the concentration at half of the fitted maximal effect.
SMILES,HT1080 IDH1KD tx,HT1080NT lethal,DT40 TDP1 no CPT,DT40 TDP1 CPT,KB-V1 MDR tox,KB-3-1 cytotox
CCN(CC)S(=O)(=O)c1cccc(C(=O)NC(C(=O)NNC(=O)c2ccccc2F)C(C)C)c1 (centres undefined),-6%,-5%,?,?,?,i
CN1OC[C@@H]2CN(S(=O)(=O)c3cccc4ccccc34)[C@H](c3ccc(-c4cccnc4)cc3)C[C@@H]21,-9%,-14%,18µM*,?,i,i
O=C(Nc1ccc2c(c1)OCCO2)C(C1CC1)n1c(=O)c(-c2ccccc2)nc2ccccc21 (centres undefined),0%,12%,?,-28%,i,i
c1coc(CNc2nc[n+]3c4c2ncn4CC3)c1,20%,20%,-21%,-21%,nt,nt
c1ccc(-c2cc(NCCN3CCCCC3)c3ccccc3n2)cc1,21µM*,21µM*,16µM*,23µM*,?,?
Cc1ccc(OCC(=O)N(C)CC(=O)Nc2ccccc2Cl)c([N+](=O)[O-])n1,-23%,-2%,2%,1%,18µM*,i
CC(C)Oc1ccc(C(=O)/C=C2/C(=O)Nc3ccccc32)cc1,?,?,12µM*,?,i,?
CCc1ccc(S(=O)(=O)/N=C2\C=C(Nc3cccc(C(=O)O)c3)C(=O)c3ccccc32)cc1,7.3µM*,8.2µM*,16µM*,18µM*,i,i
COc1ccc(N2CC(c3nc(-c4cc(OC)c(OC)c(OC)c4)no3)CC2=O)cc1Cl (centres undefined),nt,nt,16µM*,?,nt,nt
CC1=Cc2ccccc2C(C#N)N1C(=O)c1ccccc1 (centres undefined),?,?,18µM*,21µM*,i,?
Cc1ccc(C)c(N2CCN(CCCNC(=O)Cn3c(=O)c4cccn4c4cccnc43)CC2)c1,-16%,-21%,?,21µM*,i,i
CCCNC(=O)C1(C)CCN(C(=O)c2cccc(Cl)c2)C1 (centres undefined),21%,?,-2%,2%,i,i
COc1ccc(Nc2c(-c3ccc(C)o3)nc3ccc(Cl)cn23)cc1,nt,nt,18µM*,7.3µM*,i,i
COc1ccc2c(C)nc(N/C(N)=N/S(=O)(=O)c3ccc(C)cc3)nc2c1,-22%,-22%,?,?,i,i
Cc1cc(C)n(CCC(=O)Nc2cccc(F)c2)n1,10%,1%,?,3%,i,i
COc1ccc(C(CC(=O)N2CCCC(C)C2)c2c(OC)cc(OC)c3ccc(=O)oc23)cc1 (centres undefined),-9%,-5%,18µM*,?,i,i
CCOCCCn1c(C)nc2c[n+](CC(=O)c3ccc4ccccc4c3)cc(Br)c21,0%,-3%,2.6µM*,2.3µM*,i,?
COc1ccc(NS(=O)(=O)c2cc(NC(=O)c3cnc(C)cn3)ccc2N2CCCC2)cc1,0%,-19%,?,-24%,4.6µM*,i
Clc1ccc(OCCN2CCOCC2)cc1Cl,8%,17%,-12%,-9%,i,i
CC(C)(C)C(=O)Nc1cccc(-c2cc(-c3c(Cl)cccc3Cl)no2)c1,-11%,-9%,-25%,-7%,?,i
CN(C)CCN(CC1CCCN(Cc2ccccc2F)C1)C(=O)c1ccc(F)cc1 (centres undefined),-27%,-26%,-28%,0%,i,i
Cc1ccc(-n2nnnc2SCC(=O)N2CCCCC2)cc1,-1%,3%,-16%,-17%,9.2µM*,i
CCOC(=O)C1Nc2ccc(Br)cc2C2C=CCC12 (centres undefined),-15%,-16%,21µM*,?,i,i
Cc1c(C(=O)NCc2cccc([N+](=O)[O-])c2)sc(=O)n1Cc1cccc(F)c1,-17%,-5%,-35%,?,?,i
Cc1cc(-c2ccc(S(=O)(=O)N3CCN(c4ccccc4F)CC3)s2)on1,1%,17%,-16%,?,i,i
SMILES,HT1080 IDH1KD tx,HT1080NT lethal,DT40 TDP1 no CPT,DT40 TDP1 CPT,KB-V1 MDR tox,KB-3-1 cytotox
CCc1nc(SCC(=O)N2CCN(c3ccccc3)CC2)c2oc3ccccc3c2n1,-17%,7%,21µM*,26µM*,13µM*,i
Cc1ccc(S(=O)(=O)N2[C@@H](c3ccc(Cl)cc3)C(C(=O)O)=CC[C@H]2c2cccc(Cl)c2)cc1,5%,14%,3%,-25%,?,i
COc1cc2c(cc1OC)C(COc1cc(C)cc(C)c1)N(C(C)=O)CC2 (centres undefined),-27%,1%,?,?,i,i
CCOc1ccc2nc(N3CCC(C(=O)NCCCN4CCOCC4)CC3)sc2c1,-10%,0%,?,-3%,i,i
COc1cccc(C(=O)NC2CCNCC2)c1,-4%,-22%,17%,-6%,i,i
COc1cccc(-c2c(-c3cc(OC)cc(OC)c3)n(C)c3ccc(-c4ccc(OC)nc4)cc23)c1,16%,0%,16µM*,18µM*,?,i
O=C(Nc1ccc(-c2n[nH]c(=S)o2)cc1)c1ccccc1Br,5%,12%,-15%,1%,i,i
Nc1c(C(=O)Nc2ccc3c(c2)OCCO3)nnn1Cc1cccc(Br)c1,13µM*,-28%,23µM*,?,15µM*,i
CCCCCCN(CCCCCC)C(=O)Cc1c(-c2ccc(F)cc2)[nH]c2ccccc12,8%,8%,13µM*,9.4µM*!,?,i
COc1ccc(Cl)cc1NC(=O)CN(C)C(=O)c1cn(-c2ccccc2)nc1-c1cccnc1,-28%,-10%,?,18µM*,?,i
CC(Sc1ncn[nH]1)C(=O)Nc1cc(C(F)(F)F)ccc1Cl (centres undefined),0%,-2%,-23%,-1%,i,i
CCOc1c(Br)cc(C(=O)OCC(=O)N2CCc3ccccc3C2)cc1OC,0%,2%,26µM*,?,i,i
Cc1cccc(N2CCN(CCNC(=O)Nc3ccc(Cl)cc3)CC2)c1C,nt,nt,13µM*,13µM*,nt,nt
O=C(NCC1OCCc2ccccc21)c1ccc(NC(=O)c2ccccc2Cl)cc1 (centres undefined),-3%,-26%,?,-21%,?,i
O=C(COc1ccccc1Cl)NNC(=O)Cn1[nH]c(=O)c2ccccc2c1=O,4%,4%,?,9.2µM*,i,i
CCCCn1c(SCc2nc(N)nc(Nc3ccccc3C)n2)nc2ccccc2c1=O,-12%,-14%,18µM*,?,?,?
COc1cccc(NC(=O)CSC2=C(C#N)C(c3ccco3)C3=C(CCCC3=O)N2)c1 (centres undefined),7.3µM*,9.2µM*,-13%,3%,?,?
